Data as given in PubChem BioAssay AID1159580 (chemical genetic matrix, 2015).
Hit rate of the full screen: of about 5,500 compounds, about 2,000 (36%) were called active. About 18% were inconclusive and are not listed. No stated cut-off is given here; in the data, active means normalized growth mostly below about 0.91 (no sharp cut-off); inconclusive means no clear call, values can overlap the other calls; inactive means mostly above about 0.92. This is one part of the list.

Experiment: chemical genetic growth profiling, strain panel (AID 1159580);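 further: tested at 20 µM; growth read once vehicle control cultures reached saturation at 30 °C; 1 = growth at the plate median or of vehicle wells; lower values mean less growth of the strain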
Details: S. cerevisiae deletion strains, growth OD
[1] = locus YAR019C, strain CDC15, hits give low values
[2] = locus YBL105C, strain PKC1, hits give low values
[3] = locus YBR135W, strain CKS1, hits give low values
[4] = locus YBR136W, strain MEC1, hits give low values
[5] = locus YBR160W, strain CDC28, hits give low values
[6] = locus YDL017W, strain CDC7, hits give low values
[7] = locus YDL028C, strain MPS1, hits give low values
[8] = locus YDL101C, strain DUN1, hits give low values
[9] = locus YDL108W, strain KIN28, hits give low values
[10] = locus YDL132W, strain cdc53, hits give low values
[11] = locus YDL214C, strain PRR2, hits give low values
[12] = locus YDR052C, strain DBF4, hits give low values
[13] = locus YDR054C, strain cdc34, hits give low values
[14] = locus YDR226W, strain ADK1, hits give low values
[15] = locus YDR477W, strain SNF1, hits give low values
[16] = locus YER123W, strain YCK3, hits give low values
[17] = locus YER133W, strain GLC7, hits give low values
[18] = locus YFL009W, strain cdc4, hits give low values
[19] = locus YFL029C, strain CAK1, hits give low values
[20] = locus YFR003C, strain YPI1, hits give low values
[21] = locus YFR019W, strain FAB1, hits give low values
[22] = locus YFR028C, strain CDC14, hits give low values
[23] = locus YGR040W, strain KSS1, hits give low values
[24] = locus YGR052W, strain FMP48, hits give low values
[25] = locus YGR092W, strain DBF2, hits give low values
[26] = locus YHR030C, strain SLT2, hits give low values
[27] = locus YHR079C, strain IRE1, hits give low values
[28] = locus YHR082C, strain KSP1, hits give low values
[29] = locus YHR205W, strain SCH9, hits give low values
[30] = locus YIL147C, strain SLN1, hits give low values
[31] = locus YJL095W, strain BCK1, hits give low values
[32] = locus YJL128C, strain PBS2, hits give low values
[33] = locus YJL157C, strain FAR1, hits give low values
[34] = locus YJR016C, strain ILV3, hits give low values
[35] = locus YJR066W, strain TOR1 (second series), hits give low values
[36] = locus YJR066W, strain TOR1, hits give low values
[37] = locus YKL048C, strain ELM1, hits give low values
[38] = locus YKL067W, strain YNK1, hits give low values
[39] = locus YKL101W, strain HSL1, hits give low values
[40] = locus YKL193C, strain SDS22, hits give low values
[41] = locus YKL203C, strain TOR2, hits give low values
[42] = locus YLR113W, strain HOG1, hits give low values
[43] = locus YLR133W, strain CKI1, hits give low values
[44] = locus YLR403W, strain SFP1, hits give low values
[45] = locus YML070W, strain DAK1, hits give low values
[46] = locus YMR001C, strain CDC5, hits give low values
[47] = locus YMR205C, strain PFK2 (second series), hits give low values
[48] = locus YMR277W, strain FCP1, hits give low values
[49] = locus YNL006W, strain LST8, hits give low values
[50] = locus YNL020C, strain ARK1, hits give low values
[51] = locus YNL161W, strain CBK1, hits give low values
[52] = locus YNL183C, strain NPR1, hits give low values
[53] = locus YNL207W, strain RIO2, hits give low values
[54] = locus YNL222W, strain SSU72, hits give low values
[55] = locus YNL307C, strain MCK1 (second series), hits give low values
[56] = locus YOL078W, strain AVO1, hits give low values
[57] = locus YOL136C, strain PFK27, hits give low values
[58] = locus YOR061W, strain CKA2, hits give low values
[59] = locus YOR119C, strain RIO1, hits give low values
[60] = locus YOR231W, strain MKK1, hits give low values
[61] = locus YOR329C, strain SCD5, hits give low values
[62] = locus YPL031C, strain PHO85, hits give low values
[63] = locus YPL153C, strain RAD53, hits give low values
[64] = locus YPL204W, strain HRR25, hits give low values
[65] = locus YPL209C, strain IPL1, hits give low values
[66] = locus YPL256C, strain CLN2, hits give low values
[67] = locus YPR025C, strain CCL1, hits give low values
[68] = locus YPR106W, strain ISR1, hits give low values
[69] = locus YPR111W, strain DBF20, hits give low values
[70] = strain NNK1, hits give low values
[71] = strain TSCII, hits give low values

Measured: normalized growth

O=C1/C(=C/c2ccc(C(F)(F)F)cc2)COc2ccccc21
active: [26] 0.824 | [42] 0.823 | [66] 0.852
inactive: [1] 0.937 | [2] 0.924 | [3] 0.92 | [4] 0.924 | [5] 0.926 | [6] 0.926 | [7] 0.925 | [8] 0.946 | [9] 0.923 | [10] 0.934 | [11] 0.936 | [12] 0.931 | [13] 0.931 | [14] 0.925 | [15] 0.914 | [16] 0.886 | [17] 0.913 | [18] 0.926 | [19] 0.927 | [20] 0.93 | [21] 0.953 | [22] 0.961 | [23] 0.894 | [24] 0.953 | [25] 0.719 | [27] 0.888 | [28] 0.85 | [29] 0.784 | [30] 0.917 | [31] 0.901 | [32] 0.896 | [33] 0.92 | [34] 0.929 | [35] 0.976 | [36] 0.817 | [37] 0.897 | [38] 0.938 | [39] 0.906 | [40] 0.93 | [41] 0.921 | [43] 0.916 | [44] 0.846 | [45] 0.922 | [46] 0.918 | [47] 0.889 | [48] 0.933 | [49] 0.948 | [50] 0.881 | [51] 0.936 | [52] 0.88 | [53] 0.925 | [54] 0.938 | [55] 0.861 | [56] 0.931 | [57] 0.913 | [58] 0.879 | [59] 0.868 | [60] 0.916 | [61] 0.931 | [62] 0.897 | [63] 0.93 | [64] 0.921 | [65] 0.932 | [67] 0.925 | [68] 0.959 | [69] 0.946 | [70] 0.91 | [71] 0.932

CC1(C)c2ccccc2N(CCC(N)=O)C12C=Cc1c(ccc3ccccc13)O2 (configuration not stated)
inactive: [1] 0.972 | [2] 0.968 | [3] 0.97 | [4] 0.95 | [5] 0.971 | [6] 0.965 | [7] 0.969 | [8] 0.955 | [9] 0.944 | [10] 0.964 | [11] 0.901 | [12] 0.97 | [13] 0.956 | [14] 0.973 | [15] 0.939 | [16] 0.865 | [17] 0.927 | [18] 0.979 | [19] 0.964 | [20] 0.959 | [21] 0.943 | [22] 0.981 | [23] 0.92 | [24] 0.968 | [25] 0.906 | [26] 1.04 | [27] 0.973 | [28] 0.97 | [29] 0.956 | [30] 0.971 | [31] 0.975 | [32] 0.907 | [33] 0.896 | [34] 0.969 | [35] 0.891 | [36] 0.962 | [37] 0.912 | [38] 0.918 | [39] 0.908 | [40] 0.959 | [41] 0.985 | [42] 0.919 | [43] 0.944 | [44] 0.915 | [45] 0.883 | [46] 0.966 | [47] 0.926 | [48] 0.968 | [49] 0.986 | [50] 0.915 | [51] 0.966 | [52] 0.989 | [53] 0.96 | [54] 0.962 | [55] 0.922 | [56] 0.96 | [57] 0.907 | [58] 0.889 | [59] 0.968 | [60] 0.95 | [61] 0.971 | [62] 0.921 | [63] 0.931 | [64] 0.937 | [65] 0.966 | [66] 0.925 | [67] 0.973 | [68] 0.957 | [69] 0.963 | [70] 0.944 | [71] 0.97
